# Values joined by “and” are separate entries in the source; they are usually repeats but may differ in a detail not shown here. Identical values can stand only once. Screen size: about 68,000 compounds; about 2,700 (4%) showed an effect of 50% or more. The list comes from a sample in which strong results are over-represented; it also holds similar structures and randomly drawn compounds.
# Tested on: Plasmodium berghei
# Test: Screen against P. berghei liver stage (PbLuc), transformed with Luciferase, at 2uM
# Type: functional, HepG2
# Conditions: tested at 2 uM
SMILES,INHIBITION [%],INHIBITION (2 µM)
CC(C)N(C)S(=O)(=O)N1CCCC1CC(=O)c1cccs1 (stereo not given),2.71,
CC(C)(C)c1n[nH]cc1CNC1CCC(OCC(F)(F)F)CC1 (stereo not given),-8.63,
CNC(=O)CS(=O)(=O)C1CCN(S(=O)(=O)c2cccc(Cl)c2C)CC1,-52.21,
NC(=O)CN1CCCN(C(=O)c2ccc(SC(F)F)cc2)CC1,2.31,
FC(F)(F)c1ccnc(N2CCCN(C3CCOCC3)CC2)c1,-26.2,
Cc1nccn1-c1nccnc1C1CCN(Cc2ccc(F)cc2)CC1,-42.32,
Cc1ccccc1C(C(=O)N(C)CCc1cn[nH]c1)N(C)C (stereo not given),-102.03,
COc1ccccc1CN1C[C@@H](F)[C@@H](OCc2nc3ncccc3[nH]2)C1,55.57,
Cc1nc(C)n(CC2CCCN2CC(=O)NCCC2=CCCCC2)n1 (stereo not given),24.17,
Cc1[nH]ccc1C(=O)N(C)C1CC(=O)N(Cc2ccccc2)C1=O (stereo not given),30.59,
CC1CNC(=O)CCN1Cc1cc(O)c2cccc(F)c2n1 (stereo not given),18.31,
CN1CCC(n2nc(Cc3cccs3)nc2-c2ccncc2)CC1,21.97,
CC1=Nc2c(c(=O)[nH]n2C(C)C)C(c2ccc(F)c(F)c2)S1 (stereo not given),-52.59,
CCN(Cc1cccc(-c2ccncc2)c1)S(C)(=O)=O,63.1,
O=C(Nc1ccccc1F)N1CCN(Cc2noc(C3CC3)n2)CC1,11.1,
COC(=O)c1cccc(S(=O)(=O)NC(=O)c2ccccc2F)c1,0,
CS(=O)(=O)CCC(=O)Nc1cc(F)ccc1OCC1CCCO1 (stereo not given),6.31,
NC(=O)C1CN(C(=O)C2(c3ccc(F)cc3F)CCCC2)CCO1 (stereo not given),56.49,
Cc1nc(C2CCCN(C(=O)Cn3ccccc3=O)C2)sc1C (stereo not given),14.77,
CCS(=O)(=O)N1C[C@@H](c2nnc(C)o2)C[C@H]2OCC[C@H]21,11.87,
Cc1nc(C(=O)N2CCCCC2)nn1-c1ccccc1Cl,60.09,
CCc1cnc(CNC(=O)NCCCO)s1,52.85,

SMILES,INHIBITION [%],INHIBITION (2 µM)
CCCSCC(=O)N1C[C@H]2CC[C@@H](C1)N(Cc1ccccn1)C2=O,60.9,
Cc1ccccc1CN1CCN(Cc2nccn2C)CC1,20.28,
Cc1cccc(CNC2CC3(CCN(CCO)CC3)c3ccccc32)n1 (stereo not given),34.02,
Cc1nn(C)c(N2CCOCC2)c1CNCc1ccnc(N(C)C)c1,17.11,
CC(OCC1CC1)C(=O)N1CCCN(Cc2cnn(C)c2)CC1 (stereo not given),47.12,
O=C(NC1CC1)[C@@H]1CCO[C@@H]2CCN(C3CCCC3)C[C@H]21,-0.18,
CN(C)C(=O)CO[C@H]1CN(Cc2ccccc2)[C@@H]2CCCO[C@H]12,45.56,
CC(C)N1CCC(N2CCOC3(CCCC3)C2)C1=O (stereo not given),-0.75,
N#Cc1ccccc1N1CCCN(C(=O)NCc2cc[nH]n2)CC1,-13.24,
CCc1c(C)nn2c(O)cc(C3CCN(C(=O)c4ccccn4)C3)nc12 (stereo not given),,-16.2% and -18.64%
O=C(NCC(=O)N1CCN(c2ccccc2)CC1)c1sccc1C1CC1,-31.42,
CCn1cc(CN2C[C@@H]3CCCN3C[C@H]2CCSC)cn1,-25.95,
CC(=O)N1CCCC1c1nccnc1Nc1ncccn1 (stereo not given),13.33,
CCc1cnc(N2CCCOC(CN3CCCC3)C2)nc1 (stereo not given),-30.18,
COc1cccc([C@@H]2CN(C(=O)c3ccc(C)cc3O)C[C@H]2C(=O)O)c1,10.1,
CC(C)[C@@H]1CN(C(=O)NCc2ccco2)C[C@H]1N(C)C,52.08,
Cc1ncsc1CCC(=O)NC1CCN(c2ccc(Cl)nn2)CC1,2.04,
CN(Cc1nnc(-c2ccco2)o1)C(C(N)=O)c1cccc(F)c1 (stereo not given),5.64,
CC(C)Nc1cccc(CC2CCN(S(C)(=O)=O)CC2)n1,52.82,
CC(C)Cc1cc(NC(=O)c2ccc3[nH]nnc3c2)n(C)n1,50.61,
Cc1nc2cc(O)nn2c(C)c1CCC(=O)NCc1cc(Br)cs1,15.28,
Cc1ccc(C(=O)CCC(=O)N2CCC(c3nncn3C)CC2)cc1,54.85,

SMILES,INHIBITION [%],INHIBITION (2 µM)
Cc1noc(C)c1C(=O)N1CCC(n2cccn2)CC1,61.52,
CCN1CCNC(=O)C12CCN(C(=O)Cc1ccccn1)CC2,31.84,
CC(C)N(C)Cc1cncc2c1CCN(Cc1ccoc1)C2,1.81,
NC1CCC(Nc2nccc(CCC(F)(F)F)n2)CC1 (stereo not given),2.17,
Cc1nn(-c2ccccc2)c(C)c1CC(=O)NC1CC(=O)N(C)C1 (stereo not given),59.03,
CCC1c2ccccc2CCN1C(=O)c1ccnc(C(=O)OC)c1 (stereo not given),20.34,
Cc1cnn(CC2CCCCN2CCCS(N)(=O)=O)c1 (stereo not given),8.1,
CN(C)c1cc(C(=O)N2CCCCC2CNS(C)(=O)=O)ccn1 (stereo not given),53.11,
CCc1nc(N2CCCC(O)(CO)CC2)ncc1C (stereo not given),32.1,
Cc1cc(C)n(CC2(CNC(=O)C(c3ccccc3C)N(C)C)CC2)n1 (stereo not given),-14.49,
O=c1c(=CS(=O)(=O)Nc2ccc(Br)cc2)[nH]c(=O)n2cccc12,-42.73,
Cc1cc(N2CCC(N(C)C(=O)c3sccc3C)CC2)nc(C)n1,-82.24,
O=C1[C@H]2CN(Cc3ccc(F)cc3)C[C@H]2CN1c1cncnc1,-20.89,
Cc1cc(-c2cnn(CCNC(=O)C3CC3)c2C2CC2)on1,-39.92,
CCCNC(=O)CNc1cc(C#N)ccc1OCC,-19.76,
COCc1cc(N(CC(F)F)C2CC2)n2ncnc2n1,3.59,
Cc1ccc(Cl)cc1NC(=O)Cn1cc(C(=O)O)ccc1=O,22.4,
Cn1nc(CC(C)(C)C)cc1NC(=O)c1ccc2[nH]nnc2c1,16.95,
Cc1oc(C(=O)O)cc1S(=O)(=O)Nc1cc(Cl)ccc1F,16.64,
CNS(=O)(=O)c1ccc(CNC(=O)c2cccc(C)n2)cc1,-9.17,
O=C(NCc1ccco1)[C@H]1C[C@@H]2CCN(c3nncs3)C[C@H]2O1,-2.66,
